Experimental data reported in PubChem BioAssay.
Active and inactive are the calls of the source. Unless noted, no rule for the calls is given here.

Legend:
[1] = system: XIP peptide (Xip251-270) binding; experiment: XIP fragment 251-270 binding compounds – biochemical, small-molecule microarray, fluorescence 635/667 nm, 0.1 µg/mL protein, primary screen (AID 1182); settings: fluorescent protein binding, 635 nm, higher = more signal, called active from +8 up or from −8 down
XIP peptide (Xip251-270) = experiment: compounds binding XIP fragment 251-270 – biochemical, small-molecule microarray, fluorescence 635/667 nm, 0.5 µg/mL protein, primary screen (AID 1183); settings: fluorescence 635 nm, higher = more signal
[2] = blood-stage malaria parasite viability loss – strain 3D7, DAPI fluorescence, 100 nL, primary screen (AID 1184);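 also: parasites grown inside human red blood cells in medium with human serum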; settings: P. falciparum 3D7 growth, 3 d, higher = more signal
[3] = target: Homeobox protein Hox-A13 (Mus musculus) (UniProt Q62424); experiment: disruptors of Hoxa13 oligonucleotide interaction – biochemical, fluorescence polarization, labeled oligonucleotide, primary screen (AID 1185); settings: Hoxa13:DNA binding, 15 min, higher = more signal, called active from +8 up or from −8 down
Chain of Homeobox protein Hox-A13 (Mus musculus) (Q62424 whole entry, looked up): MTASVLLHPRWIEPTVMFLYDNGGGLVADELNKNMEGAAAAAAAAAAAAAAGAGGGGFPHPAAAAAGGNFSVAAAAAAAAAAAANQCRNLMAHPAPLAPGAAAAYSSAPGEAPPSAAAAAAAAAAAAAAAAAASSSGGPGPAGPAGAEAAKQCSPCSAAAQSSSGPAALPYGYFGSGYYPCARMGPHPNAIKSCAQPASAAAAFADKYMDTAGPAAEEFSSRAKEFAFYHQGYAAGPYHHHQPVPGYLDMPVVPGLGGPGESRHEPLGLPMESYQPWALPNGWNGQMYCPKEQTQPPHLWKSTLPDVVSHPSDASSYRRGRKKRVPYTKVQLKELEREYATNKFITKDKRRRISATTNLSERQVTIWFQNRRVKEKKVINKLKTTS

[4] = blockers of DNA damage checkpoint Chk1 activation – imaging, HeLa, hydroxyurea, phospho-Chk1 antibody, percent positive cells, primary screen (AID 1186); settings: hydroxyurea-induced phospho-Chk1 immunofluorescence imaging, higher = more signal
[5] = blockers of DNA damage checkpoint Chk1 activation – imaging, HeLa, hydroxyurea, phospho-Chk1 nuclear intensity, primary screen (AID 1187); settings: hydroxyurea-induced phospho-Chk1 immunofluorescence imaging, higher = more signal

Structure (SMILES) | composite z-score [1] | composite z-score (XIP peptide (Xip251-270)) | z-score [2] | z-score [3] | z-score [4] | z-score [5]
CCOC(=O)C[C@H]1[C@H](OC(=O)c2ccc(C(=O)c3ccccc3)cc2)[C@@H](NC(=O)c2ccc3ccccc3n2)c2cc(OCCCO)ccc2N1C(=O)Cc1ccc(OC)cc1 | -0.667 (inactive) | -0.219 | -2.69 | -0.833 (inactive) | -0.824 (inactive) | -0.835 (inactive)
CCCCC=C[C@@H](NC(=O)OCc1ccccc1Cl)c1ccccc1 | -0.549 (inactive) | 0.573 | -1.37 | 2.14 (inactive) | 0.663 (inactive) | -0.117 (inactive)
[N-]=[N+]=Nc1ccccc1C[C@]1(C(=O)NCC(O)CO)COC(c2ccc(OCCCO)cc2)=N1 (stereo not given in full) | -0.0462 (inactive) | 0.106 | -1.57 | -6.04 (inactive) | 0.0856 (inactive) | 0.636 (inactive)
Cc1ccc(S[C@]2(C(=O)NCC(F)(F)F)CC(=O)N(Cc3cc(C(F)(F)F)cc(C(F)(F)F)c3)[C@@H]2c2ccc(CO)cc2I)cc1 | 1.46 (inactive) | 0.981 | -0.609 | -2.68 (inactive) | 0.427 (inactive) | 0.684 (inactive)
Cc1ccc(F)cc1S(=O)(=O)N[C@@H]1CCN(Cc2ccc(Br)cc2)C1 | -0.238 (inactive) | -0.192 | -0.999 | -5.43 (inactive) | 0.0663 (inactive) | -0.335 (inactive)
CN1C2C=C(CCCO)C(C3C(=O)N(C(N)=O)C(=O)C32)C1C1CC1 (stereo not given) | 0.379 (inactive) | -0.0081 | 1.89 | -7.09 (inactive) | -0.25 (inactive) | 0.161 (inactive)
CCCCN1CC=CC23O[C@@H]4/C=C\CCCOC(=O)C4[C@H]2C(=O)N(CCO)[C@@H]3C1=O (stereo not given in full) | 0.51 (inactive) | 0.157 | -1.09 | -5.46 (inactive) | -0.302 (inactive) | 0.214 (inactive)
C=CCNC(=O)[C@@H]1[C@H]2C(=O)O[C@H](c3ccccc3)[C@H](c3ccccc3)N2[C@H](c2ccccc2OCCO)[C@@]12C(=O)Nc1ccc(C#CCCO)cc12 | 0.712 (inactive) | 0.596 | -2.22 | -3.84 (inactive) | -0.38 (inactive) | -0.262 (inactive)
C=CC[C@]1(C(=O)N2CCOCC2)COC(c2ccc(OCCCO)cc2)=N1 | 0.627 (inactive) | 0.879 | -0.813 | -6.97 (inactive) | -0.374 (inactive) | -0.0405 (inactive)
COc1cc2c(cc1O)C(C1CC1)N(Cc1cccc(OC(F)(F)F)c1)CC2 (stereo not given) | 0.676 (inactive) | 0.651 | -1.8 | -5.17 (inactive) | 0.433 (inactive) | 0.678 (inactive)
CCCCCN1CC=CC23O[C@@H]4/C=C\CCCOC(=O)C4[C@H]2C(=O)N(C(C)CO)[C@@H]3C1=O (stereo not given in full) | 0.221 (inactive) | 0.106 | 0.266 | -3.74 (inactive) | -0.107 (inactive) | 0.37 (inactive)
CCCCCCCCCC(O)C1C=CC2C(=O)N(c3ccccc3)C(=O)C2N1Nc1cc(OC)c(OC)c(OC)c1 (stereo not given) | -0.26 (inactive) | 0.206 | -0.412 | -2.06 (inactive) | 0.297 (inactive) | 0.0284 (inactive)
C=CCN1C(=O)[C@]2(CCS(=O)(=O)c3ccccc3)N=C(c3ccc(OCCCO)cc3)O[C@@H]2c2ccccc21 | 0.0088 (inactive) | 0.804 | -2.33 | -2.55 (inactive) | -0.419 (inactive) | -0.216 (inactive)
COC(=O)c1c(CC[C@@H](CO)NC(=O)N[C@@H](C)Cn2cc(-c3ccccn3)nn2)oc(C(C)=O)c1C(=O)OC | 1.29 (inactive) | 0.881 | -1.89 | 0.452 (inactive) | -0.207 (inactive) | 0.363 (inactive)
COc1cc2c(cc1O)C(c1ccc(CN3CCCC3)cc1)N(Cc1cc3c(cc1Br)OCO3)CC2 (stereo not given) | 0.0473 (inactive) | 0.723 | -2.36 | -1.73 (inactive) | 0.055 (inactive) | 0.174 (inactive)
COCC(=C=CC[C@H](O)c1ccc(OCCO)cc1)CCO | 0.407 (inactive) | -0.252 | -2.93 | -3.28 (inactive) | -0.638 (inactive) | -0.571 (inactive)
CS(=O)(=O)CCOC(=O)C1=CC(c2ccc(CO)cc2)=CC(C2CC2)N(Cc2sc3ccccc3c2Cl)C=C1C(=O)OCCS(C)(=O)=O (stereo not given) | 0.766 (inactive) | 0.492 | -3.02 | 0.0711 (inactive) | -0.27 (inactive) | 0.137 (inactive)
CC1CC/C=C\[C@H]2OC34C=CCN(c5ccc6ccccc6c5)C(=O)[C@H]3N(CCCO)C(=O)[C@@H]4C2C(=O)O1 (stereo not given in full) | -0.103 (inactive) | 0.327 | 0.293 | -5.63 (inactive) | 0.486 (inactive) | 0.104 (inactive)

Structure (SMILES) | composite z-score [1] | composite z-score (XIP peptide (Xip251-270)) | z-score [2] | z-score [3] | z-score [4] | z-score [5]
COCCOC(=O)N1C(=O)[C@@]2(c3cc(C#CC4=CCCCC4)ccc31)[C@H](C(=O)Nc1nc3ccccc3s1)[C@H]1C(=O)O[C@H](c3ccccc3)[C@H](c3ccccc3)N1[C@@H]2c1ccc(O)cc1 | -0.0082 (inactive) | 0.751 | -0.259 | -0.148 (inactive) | -0.0232 (inactive) | -0.0288 (inactive)
COc1ccc([Si](C)(C)[C@@H]2[C@@H](CCO)O[C@]3(C(=O)N(Cc4cccc(NC(=O)[C@H](C)O)c4)c4ccccc43)[C@H]2C)cc1 | 0.789 (inactive) | 0.755 | -2.69 | -5.95 (inactive) | 0.214 (inactive) | -0.189 (inactive)
CC(C)N1C(=O)C[C@@](C(=O)O)(c2ccc([N+](=O)[O-])cc2)[C@H]1c1ccc(CO)cc1 | 1.04 (inactive) | 0.916 | -0.352 | -2.9 (inactive) | -0.198 (inactive) | -0.0057 (inactive)
COc1cc(NN2C(C(O)c3ccc(N(C)C)cc3)C=CC3C(=O)N(c4ccccc4)C(=O)C32)cc(OC)c1OC (stereo not given) | 0.596 (inactive) | 0.0721 | -0.289 | -4.2 (inactive) | 0.111 (inactive) | -0.0651 (inactive)
CC(C)C(CO)N1C(=O)[C@@H]2C3C(=O)OCCC/C=C\[C@H]3OC23C=CCN(Cn2nnc4ccccc42)C(=O)[C@@H]13 (stereo not given in full) | -0.261 (inactive) | 0.348 | 0.596 | -3.97 (inactive) | -0.833 (inactive) | -0.709 (inactive)
CCCC=C(CCC)[C@@H](NC(=O)c1cccs1)c1ccc(C(=O)OC)cc1 | -0.185 (inactive) | 0.285 | -0.417 | -0.907 (inactive) | -0.255 (inactive) | -0.354 (inactive)
CC(C)(C)OC(=O)COc1cccc(C(=O)CCN2CCOCC2)c1 | 0.123 (inactive) | 0.248 | -0.367 | -1.11 (inactive) | -0.118 (inactive) | 0.0155 (inactive)
COc1ccc(C(=O)Nc2ccc(CN3C(=O)[C@]4(O[C@H](CC(=O)N5Cc6ccccc6C[C@H]5CO)[C@@H]([Si](C)(C)c5ccc(OC)cc5)[C@@H]4C)c4ccccc43)cc2)cc1 | 1.22 (inactive) | 0.775 | -2.31 | 0.247 (inactive) | 0.714 (inactive) | 0.329 (inactive)
CO[C@H]1O[C@H](CO)[C@@H](OC(=O)Nc2ccc(Br)cc2)[C@@H]2OC(=O)[C@@H](Cc3ccccc3)C/C=C/C[C@H](Cc3ccccc3)C(=O)O[C@@H]12 | 0.491 (inactive) | 0.693 | -0.683 | -1.27 (inactive) | -0.324 (inactive) | 0.406 (inactive)
COc1ccc(C#Cc2ccc3c(c2)[C@]2(C(=O)N3)[C@H](c3ccc(O)cc3)N3[C@H](c4ccccc4)[C@H](c4ccccc4)OC(=O)[C@H]3[C@@H]2C(=O)Nc2nc3ccccc3s2)cc1 | -0.52 (inactive) | 0.77 | -1.31 | -0.76 (inactive) | 0.372 (inactive) | 0.669 (inactive)
CC(C)[Si]1(C(C)C)OCc2cc(C3CC3)nc(-c3ccc(Oc4ccccc4)cc3)c21 | -0.495 (inactive) | -0.603 | -1.39 | -2.85 (inactive) | -0.48 (inactive) | -0.358 (inactive)
CCOC(=O)C[C@H]1[C@H](OC(=O)c2cc3ccccc3oc2=O)[C@@H](NC(=O)CC(C)C)c2cc(OCCCO)ccc2N1C(=O)c1ccc2ccccc2n1 | 2.46 (inactive) | 0.46 | -0.533 | -4.43 (inactive) | -0.121 (inactive) | -0.507 (inactive)
CCCC=C(CCC)[C@@H](NS(=O)(=O)c1ccc(C(F)(F)F)cc1)c1ccccc1 | 0.25 (inactive) | -0.0998 | -1.5 | -0.64 (inactive) | -0.0215 (inactive) | -0.157 (inactive)
COC(=O)C1(CC(C)C)C=C2C(=C(c3ccccc3)C(=O)C2C)CN1 (stereo not given) | -0.213 (inactive) | 0.758 | -0.104 | -7.47 (inactive) | -0.563 (inactive) | -1.13 (inactive)
COc1cc(NN2C(C(O)c3cc(OC)c(OC)c(OC)c3)C=CC3C(=O)N(C)C(=O)C32)cc(OC)c1OC (stereo not given) | 0.248 (inactive) | 0.438 | -0.354 | -4.51 (inactive) | -0.325 (inactive) | -0.328 (inactive)
CC[C@@H]1C=C(C(=O)O)[C@H](c2ccccc2)N1S(=O)(=O)c1ccc(C)cc1 | 0.336 (inactive) | 0.504 | 1.78 | -3.56 (inactive) | 0.504 (inactive) | 0.227 (inactive)
CC(C)N1CC=CC23O[C@@H]4C=CCCOC(=O)C4[C@H]2C(=O)N(CCCO)[C@@H]3C1=O (stereo not given in full) | 0.431 (inactive) | 0.598 | -2.07 | -4.97 (inactive) | -0.0561 (inactive) | -0.12 (inactive)
